Key:
Test in all cases: log2 ratio of Biotin-Ahx-Ub-VS probe labelling (fragment/DMSO); higher = less target engagement (more negative = stronger competition), active = hit call of the paper (q ≤ 0.05, log2 ratio ≤ -1)
Details in all cases: compound concentration: 200 uM; treatment time: 3 h
OTUD6B = biological target: T1, OTUD6B (UniProt Q8N6M0)
T1 sequence (whole entry): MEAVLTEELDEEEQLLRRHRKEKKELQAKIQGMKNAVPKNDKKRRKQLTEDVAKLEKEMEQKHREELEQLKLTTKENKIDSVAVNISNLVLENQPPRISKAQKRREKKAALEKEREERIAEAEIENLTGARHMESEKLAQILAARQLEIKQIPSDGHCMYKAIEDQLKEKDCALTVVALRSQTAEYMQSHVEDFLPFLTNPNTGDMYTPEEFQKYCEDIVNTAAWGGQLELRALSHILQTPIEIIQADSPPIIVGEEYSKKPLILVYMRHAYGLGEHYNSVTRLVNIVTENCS
In short: (§1)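 Each value is an average log2 ratio of fragment to vehicle, tested by unpaired t-test. The underlying Spectronaut label-free quantities were global-median-normalised, and only proteins with ≥2 unique peptides were included. Triplicate HEK293T lysate samples (495 µg) were exposed to fragment at 200 µM or vehicle for 3 h, then to Biotin-Ahx-Ub-VS at 0.5 µM final for 1 h, before NeutrAvidin enrichment of labelled DUBs, LysC and trypsin digestion, and diaPASEF LC-MS/MS.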

OTUD7B = biological target: T2, OTUD7B (UniProt Q6GQQ9)
T2 sequence (whole entry): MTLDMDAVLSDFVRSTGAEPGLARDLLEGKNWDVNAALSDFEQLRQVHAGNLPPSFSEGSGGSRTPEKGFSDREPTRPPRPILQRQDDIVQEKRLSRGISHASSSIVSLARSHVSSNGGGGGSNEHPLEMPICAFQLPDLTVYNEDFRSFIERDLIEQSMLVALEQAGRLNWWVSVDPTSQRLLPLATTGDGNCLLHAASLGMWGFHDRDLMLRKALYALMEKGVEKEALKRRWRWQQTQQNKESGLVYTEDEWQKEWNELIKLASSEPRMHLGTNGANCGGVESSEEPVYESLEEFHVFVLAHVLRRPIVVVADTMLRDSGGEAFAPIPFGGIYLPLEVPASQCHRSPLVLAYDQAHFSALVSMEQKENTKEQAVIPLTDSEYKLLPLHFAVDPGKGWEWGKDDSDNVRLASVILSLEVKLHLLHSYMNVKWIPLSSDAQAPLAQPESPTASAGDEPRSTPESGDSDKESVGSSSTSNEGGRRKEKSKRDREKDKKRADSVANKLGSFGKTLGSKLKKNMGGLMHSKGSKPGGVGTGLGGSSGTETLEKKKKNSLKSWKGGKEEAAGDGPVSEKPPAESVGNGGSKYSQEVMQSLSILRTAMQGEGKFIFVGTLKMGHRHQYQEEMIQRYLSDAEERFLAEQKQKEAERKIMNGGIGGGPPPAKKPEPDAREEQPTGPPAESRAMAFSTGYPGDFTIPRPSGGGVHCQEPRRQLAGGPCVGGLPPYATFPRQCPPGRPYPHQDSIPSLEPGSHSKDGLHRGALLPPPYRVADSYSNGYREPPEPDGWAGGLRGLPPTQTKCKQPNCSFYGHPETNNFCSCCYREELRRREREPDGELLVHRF
In short: as §1

PRPF8 = PRPF8 (UniProt Q6P2Q9)
In short: as §1

PSMD7 = biological target: T3, PSMD7 (UniProt P51665)
T3 sequence (whole entry): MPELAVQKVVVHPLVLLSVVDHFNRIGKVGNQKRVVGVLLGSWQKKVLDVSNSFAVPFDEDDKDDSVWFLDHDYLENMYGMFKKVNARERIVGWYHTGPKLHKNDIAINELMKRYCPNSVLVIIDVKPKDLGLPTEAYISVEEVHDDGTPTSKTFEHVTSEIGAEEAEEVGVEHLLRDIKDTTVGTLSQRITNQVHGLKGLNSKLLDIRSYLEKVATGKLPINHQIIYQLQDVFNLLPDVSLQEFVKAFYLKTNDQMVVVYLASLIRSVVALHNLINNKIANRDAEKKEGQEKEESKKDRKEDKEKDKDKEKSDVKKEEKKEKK
In short: as §1

UCHL1 = UCHL1 (UniProt P09936)
UCHL1, sequence (P09936 whole entry, looked up): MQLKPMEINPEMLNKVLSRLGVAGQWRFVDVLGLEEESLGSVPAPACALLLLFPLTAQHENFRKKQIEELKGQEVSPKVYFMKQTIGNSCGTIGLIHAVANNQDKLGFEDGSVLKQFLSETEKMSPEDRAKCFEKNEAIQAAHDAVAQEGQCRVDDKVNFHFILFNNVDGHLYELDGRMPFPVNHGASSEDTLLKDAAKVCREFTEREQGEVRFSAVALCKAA
In short: as §1

UCHL3 = biological target: T4, UCHL3 (UniProt P15374)
T4 sequence (whole entry): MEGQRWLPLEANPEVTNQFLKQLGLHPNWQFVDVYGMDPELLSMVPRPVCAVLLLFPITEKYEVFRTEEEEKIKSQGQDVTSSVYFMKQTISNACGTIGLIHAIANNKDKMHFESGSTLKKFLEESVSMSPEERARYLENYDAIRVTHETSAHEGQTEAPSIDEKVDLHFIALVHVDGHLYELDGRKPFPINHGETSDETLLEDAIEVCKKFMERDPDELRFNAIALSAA
In short: as §1

UCHL5 = biological target: T5, UCHL5 (UniProt Q9Y5K5)
T5 sequence (whole entry): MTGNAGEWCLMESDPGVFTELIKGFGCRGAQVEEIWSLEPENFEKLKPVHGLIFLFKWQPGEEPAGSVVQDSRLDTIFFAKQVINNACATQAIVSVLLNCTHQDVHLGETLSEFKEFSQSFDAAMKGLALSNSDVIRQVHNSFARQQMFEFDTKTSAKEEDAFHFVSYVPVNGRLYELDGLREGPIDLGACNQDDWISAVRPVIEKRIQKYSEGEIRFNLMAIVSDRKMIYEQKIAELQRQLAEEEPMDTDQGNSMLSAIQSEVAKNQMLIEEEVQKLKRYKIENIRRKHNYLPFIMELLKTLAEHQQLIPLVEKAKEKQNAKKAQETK
In short: as §1

USP10 = USP10 (UniProt Q14694)
USP10, sequence (Q14694 whole entry): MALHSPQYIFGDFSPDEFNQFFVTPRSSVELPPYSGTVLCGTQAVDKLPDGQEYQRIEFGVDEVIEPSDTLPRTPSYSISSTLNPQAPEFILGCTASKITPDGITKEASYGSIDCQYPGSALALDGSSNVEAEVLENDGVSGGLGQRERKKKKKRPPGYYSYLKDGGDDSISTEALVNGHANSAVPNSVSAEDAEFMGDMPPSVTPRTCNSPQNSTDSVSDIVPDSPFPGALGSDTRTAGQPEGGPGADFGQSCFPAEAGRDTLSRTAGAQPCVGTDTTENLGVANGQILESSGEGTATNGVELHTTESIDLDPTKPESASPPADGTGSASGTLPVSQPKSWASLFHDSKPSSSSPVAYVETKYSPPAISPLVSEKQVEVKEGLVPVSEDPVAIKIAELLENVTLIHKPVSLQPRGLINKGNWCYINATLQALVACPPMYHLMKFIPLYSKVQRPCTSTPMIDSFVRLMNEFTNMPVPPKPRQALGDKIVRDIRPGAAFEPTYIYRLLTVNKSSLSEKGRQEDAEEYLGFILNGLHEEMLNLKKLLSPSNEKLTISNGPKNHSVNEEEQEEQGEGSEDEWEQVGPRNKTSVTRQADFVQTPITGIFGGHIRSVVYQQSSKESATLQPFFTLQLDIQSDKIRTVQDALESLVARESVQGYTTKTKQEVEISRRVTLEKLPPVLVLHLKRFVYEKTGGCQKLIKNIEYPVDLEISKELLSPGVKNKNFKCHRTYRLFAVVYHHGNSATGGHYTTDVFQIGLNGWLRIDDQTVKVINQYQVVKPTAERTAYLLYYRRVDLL
In short: as §1

USP15 = biological target: T6, USP15 (UniProt Q9Y4E8)
T6 sequence (whole entry): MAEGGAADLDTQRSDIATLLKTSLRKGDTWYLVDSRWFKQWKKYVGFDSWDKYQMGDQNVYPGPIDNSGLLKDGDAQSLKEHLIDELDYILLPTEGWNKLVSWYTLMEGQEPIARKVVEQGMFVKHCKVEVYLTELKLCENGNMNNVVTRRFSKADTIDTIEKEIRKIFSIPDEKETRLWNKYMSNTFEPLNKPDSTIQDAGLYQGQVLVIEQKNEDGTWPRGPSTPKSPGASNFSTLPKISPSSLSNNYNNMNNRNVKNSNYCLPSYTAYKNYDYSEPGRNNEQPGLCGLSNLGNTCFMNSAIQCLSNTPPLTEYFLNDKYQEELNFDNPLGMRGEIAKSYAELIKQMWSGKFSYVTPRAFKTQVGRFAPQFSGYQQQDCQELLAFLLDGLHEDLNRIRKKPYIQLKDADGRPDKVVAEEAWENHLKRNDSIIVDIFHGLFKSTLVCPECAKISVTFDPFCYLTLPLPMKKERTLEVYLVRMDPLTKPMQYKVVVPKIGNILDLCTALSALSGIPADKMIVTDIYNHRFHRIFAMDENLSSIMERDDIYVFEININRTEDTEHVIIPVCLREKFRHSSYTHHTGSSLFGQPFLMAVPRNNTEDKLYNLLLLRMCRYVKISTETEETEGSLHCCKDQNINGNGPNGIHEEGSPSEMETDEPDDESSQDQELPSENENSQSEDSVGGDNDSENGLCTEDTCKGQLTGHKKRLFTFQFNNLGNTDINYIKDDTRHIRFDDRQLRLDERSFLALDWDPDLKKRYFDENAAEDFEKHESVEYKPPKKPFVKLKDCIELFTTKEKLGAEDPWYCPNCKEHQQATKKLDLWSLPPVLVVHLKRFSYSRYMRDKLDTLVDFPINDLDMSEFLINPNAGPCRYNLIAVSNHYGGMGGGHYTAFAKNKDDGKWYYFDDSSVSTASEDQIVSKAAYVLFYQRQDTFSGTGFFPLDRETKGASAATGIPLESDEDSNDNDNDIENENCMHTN
In short: as §1

USP16 = USP16 (UniProt Q9Y5T5)
USP16, sequence (Q9Y5T5 whole entry, looked up): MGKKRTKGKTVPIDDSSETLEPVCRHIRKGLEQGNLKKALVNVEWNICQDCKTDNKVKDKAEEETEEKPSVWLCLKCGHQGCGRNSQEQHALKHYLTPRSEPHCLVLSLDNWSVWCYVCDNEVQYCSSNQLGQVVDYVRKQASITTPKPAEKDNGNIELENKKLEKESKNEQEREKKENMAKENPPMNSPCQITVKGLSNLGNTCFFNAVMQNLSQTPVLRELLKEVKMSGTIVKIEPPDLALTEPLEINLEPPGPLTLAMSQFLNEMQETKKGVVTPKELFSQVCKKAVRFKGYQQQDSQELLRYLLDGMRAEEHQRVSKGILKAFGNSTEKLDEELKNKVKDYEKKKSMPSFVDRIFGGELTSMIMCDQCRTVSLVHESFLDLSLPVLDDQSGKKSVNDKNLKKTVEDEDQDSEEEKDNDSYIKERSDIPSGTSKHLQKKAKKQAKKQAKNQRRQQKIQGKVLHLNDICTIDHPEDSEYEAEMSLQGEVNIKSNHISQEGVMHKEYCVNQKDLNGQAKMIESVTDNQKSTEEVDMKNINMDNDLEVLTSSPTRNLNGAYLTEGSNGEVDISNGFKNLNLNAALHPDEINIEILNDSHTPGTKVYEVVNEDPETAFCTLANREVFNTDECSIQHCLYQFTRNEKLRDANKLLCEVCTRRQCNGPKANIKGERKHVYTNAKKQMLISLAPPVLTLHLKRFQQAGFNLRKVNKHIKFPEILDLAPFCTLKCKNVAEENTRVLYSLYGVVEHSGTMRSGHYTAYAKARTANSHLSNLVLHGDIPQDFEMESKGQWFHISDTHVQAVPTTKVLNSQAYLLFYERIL
In short: as §1

Measured: log2 ratio of Biotin-Ahx-Ub-VS probe labelling

O=C(CCl)Nc1cccc2ncccc12
inactive: OTUD6B -0.0779 | PRPF8 -0.308 | PSMD7 -0.0733 | UCHL3 0.101 | UCHL5 -0.321 | USP10 0.0543 | USP15 -0.178 | USP16 0.52
active: OTUD7B -1 | UCHL1 -1.25

— the supplement of paper PMC11732987, “Enantioselective OTUD7B fragment discovery through chemoproteomics screening and high-throughput optimisation” (Communications Chemistry, 2025)
